In ChEMBL document CHEMBL1157539, “Thousands of chemical starting points for antimalarial lead identification” (Nature, 2010) one finds Inhibition data, which are given here for 29 molecules.

Common to all, as to format: functional
For assay [1], the system named is Plasmodium falciparum. Put plainly: GSK_TCMDC: Inhibition of Plasmodium falciparum 3D7 in whole red blood cells, using parasite LDH activity as an index of growth. Test compounds present at 2uM.
The subject of assay [2] is Plasmodium falciparum. As to the kind of experiment: GSK_TCMDC: Inhibition of Plasmodium falciparum Dd2 in whole red blood cells, using parasite LDH activity as an index of growth. Test compounds present at 2uM.
Another assay concerns HepG2. As to the kind of experiment: GSK_TCMDC: Percent inhibition of human HepG2 cell line. Test compounds present at 10uM.

For the molecule `Cc1cccc2nc(-c3ccc(-c4ccc(NC(=O)Nc5ccc(Cl)c(Cl)c5)cc4)s3)[nH]c12`, the Inhibition with Plasmodium falciparum [1], in the assay with Plasmodium falciparum [2] and with HepG2 was 100% in each case.

As to `COc1ccccc1N=C1SC(=Cc2cn(CC(=O)N3CCCc4ccccc43)c3ccccc23)C(=O)N1C1CCCCC1`, the Inhibition with Plasmodium falciparum [1] is recorded as 100%; with Plasmodium falciparum [2], 99%; in the assay with HepG2 it was 10%.

Turning to `CCOc1cc(C(=O)NC2CC(C)(C)N(C)C(C)(C)C2)ccc1-c1nc2cc(Cl)c(Cl)cc2[nH]1`, the Inhibition is 100% with Plasmodium falciparum [1], 49% in the assay on Plasmodium falciparum [2] and 64% with HepG2.

With `CC[C@H](C)CNC(=O)c1cncc(-c2ccc(CNCCOc3ccccc3)cc2)c1.O=C(O)C(F)(F)F`, the values for the Inhibition with Plasmodium falciparum [1], in the assay with Plasmodium falciparum [2] and in the assay with HepG2 were 90%, 0% and 7%, respectively.

Consider `O=C(Nc1ccon1)c1cc(-c2cccnc2)nc2ccc(Br)cc12`, for which the Inhibition in the assay with Plasmodium falciparum [1] came out at 99%; with Plasmodium falciparum [2], 77%; in the assay on HepG2, 7%.

In the case of `Cc1ccccc1Oc1nc2ccccc2nc1SCC(=O)NC(C)C`, the Inhibition in the assay with Plasmodium falciparum [1] stood at 97%; in the assay with Plasmodium falciparum [2] it was 55%; in the assay on HepG2 it was 0%.

On to `Nc1ncc(-c2cccc(F)c2)cc1-c1nc2cc(F)ccc2[nH]1.O=C(O)C(F)(F)F`, for which the Inhibition in the assay on Plasmodium falciparum [1] is 100%; in the assay with Plasmodium falciparum [2] it was 88%; with HepG2, 54%.

For the molecule `O=C(Cn1c(CCc2cccc(F)c2F)nc(=O)c2ccccc21)N(Cc1ccc(-c2ccc(C(F)(F)F)cc2)cc1)C1CCN(C2CCOCC2)CC1.O=C(O)C(O)C(O)C(=O)O`, the values for the Inhibition in the assay with Plasmodium falciparum [1], in the assay on Plasmodium falciparum [2] and in the assay on HepG2 were 100%, 76% and 97%, respectively.

On to `COc1ccc(N2CCN(CCCCNCc3ccc(NC(=O)c4cc(Cl)cc(Cl)c4)cc3)CC2)c(OC)c1`, for which the Inhibition in the assay on Plasmodium falciparum [1] is recorded as 100%; in the assay with Plasmodium falciparum [2], 99%; in the assay with HepG2, 39%.

Regarding `CN(CCC(CCN1CCC(c2c[nH]c3ccccc23)CC1)c1ccccc1)C(=O)Nc1ccc(Cl)c(Cl)c1` (configuration not stated), the Inhibition in the assay on Plasmodium falciparum [1] turned out to be 91%; in the assay on Plasmodium falciparum [2], 21%; with HepG2 it was 50%.

In the case of `CCNc1cc(C(=O)N[C@@H](Cc2ccccc2)[C@H](O)CNC2(CC(C)C)CC2)cc(N2CCCCS2(=O)=O)c1.Cl`, the Inhibition with Plasmodium falciparum [1] is given as 87%; with Plasmodium falciparum [2] it was 29%; in the assay on HepG2, 0%.

As to `CCc1ccc(-c2nc3cc(NC(=O)c4ccc([N+](=O)[O-])o4)ccc3o2)cc1`, the Inhibition in the assay on Plasmodium falciparum [1] is given as 97%; in the assay on Plasmodium falciparum [2] it was 80%; with HepG2 it was 4%.

With `C[C@H](Cc1ccc(CCc2ccc(C[C@@H](C)NC[C@H](O)c3cccc(Cl)c3)cc2)cc1)NC[C@H](O)c1cccc(Cl)c1.Cl`, the Inhibition is listed as 95% with Plasmodium falciparum [1], 92% with Plasmodium falciparum [2] and 100% in the assay with HepG2.

On to `Cc1ccc(NC(=O)c2cc([N+](=O)[O-])ccc2NCc2cccnc2)cc1Cl`, for which the Inhibition in the assay on Plasmodium falciparum [1] turned out to be 86%; in the assay on Plasmodium falciparum [2] it was 58%; in the assay on HepG2 it was 9%.

Consider `Cc1cc(N/N=C/c2cccc([N+](=O)[O-])c2)c2ccc(F)cc2n1`, for which the Inhibition in the assay on Plasmodium falciparum [1] is listed as 100%; in the assay with Plasmodium falciparum [2], 98%; with HepG2 it was 0%.

With `COc1ccccc1CCNC(=O)c1cnc(N2CCN(c3ccncc3)CC2)c(Cl)c1.O=C(O)C(F)(F)F`, the Inhibition was 98% with Plasmodium falciparum [1], 54% in the assay with Plasmodium falciparum [2] and 30% in the assay on HepG2.

Consider `Cc1c[nH]c2ccc(/C=C/C(=O)NC3CCC(CCN4CCc5ccc(C#N)cc5CC4)CC3)cc12.Cl` (configuration not stated), for which the Inhibition with Plasmodium falciparum [1] was determined as 100%; with Plasmodium falciparum [2] it was 91%; in the assay with HepG2, 9%.

With `O=C(C=Cc1ccc(-c2nc3ccccc3[nH]2)cc1)NC1CCN(Cc2ccccc2)CC1`, the Inhibition with Plasmodium falciparum [1] is reported as 99%; with Plasmodium falciparum [2], 88%; in the assay on HepG2, 15%.

As to `CCCN(CCC)CCCCC(C)Nc1c2ccc(Cl)cc2nc2ccc(OC)cc12.Cl` (configuration not stated), the Inhibition was determined as 100% in the assay with Plasmodium falciparum [1], 100% in the assay on Plasmodium falciparum [2] and 42% in the assay on HepG2.

On to `Cc1ccc(O)cc1Nc1ccnc2cc(-c3ccccc3)ccc12.Cl`, for which the Inhibition with Plasmodium falciparum [1] is listed as 100%; in the assay with Plasmodium falciparum [2], 99%; in the assay with HepG2, 45%.

Regarding `CC(C)CCNCc1ccc(OCc2ccccc2COc2ccc(CNCCC(C)C)cc2I)c(I)c1.Cl`, the Inhibition with Plasmodium falciparum [1] is recorded as 100%; in the assay on Plasmodium falciparum [2], 78%; in the assay with HepG2, 99%.

Regarding `COc1ccc(N2CCN(CCCOc3ccc(NC(=O)c4cc(Cl)cc(Cl)c4)cc3)CC2)c(OC)c1`, the Inhibition with Plasmodium falciparum [1] worked out at 100%; with Plasmodium falciparum [2], 41%; in the assay on HepG2, 38%.

For the molecule `COc1ccc(Cl)cc1N1CCN(CCCNC(=O)c2ccc(-c3nc4cc(Cl)c(C)cc4[nH]3)s2)CC1`, the Inhibition in the assay with Plasmodium falciparum [1] is listed as 100%; with Plasmodium falciparum [2] it was 97%; in the assay on HepG2 it was 0%.

As to `CCc1cc2c(O)c([N+](=O)[O-])c(=O)oc2cc1OCCCCCOc1cc2oc(=O)c([N+](=O)[O-])c(O)c2cc1CC`, the Inhibition in the assay on Plasmodium falciparum [1] is 99%; with Plasmodium falciparum [2], 0%; in the assay with HepG2, 11%.

As to `Cc1nc2nc(N)nc(N)c2c(C)c1Cc1cccc(F)c1.Cl`, the figures for the Inhibition in the assay on Plasmodium falciparum [1], with Plasmodium falciparum [2] and in the assay with HepG2 were 96%, 1% and 65%, respectively.

Consider `Cl.Fc1cc(Cl)ccc1Nc1ccnc(Nc2ccc3cn[nH]c3c2)n1`, for which the Inhibition worked out at 97% with Plasmodium falciparum [1], 56% in the assay with Plasmodium falciparum [2] and 8% in the assay with HepG2.

On to `CN1CCN(C(=O)CN2CCC3(CCC2=O)NC(=O)c2ccccc2O3)CC1` (configuration not stated), for which the Inhibition stood at 99% with Plasmodium falciparum [1], 98% in the assay with Plasmodium falciparum [2] and 0% in the assay with HepG2.

On to `COc1cccc(-c2csc(C(=O)NCC3CCN(Cc4ccc(C(C)C)cc4)C3)c2)c1.O=C(O)C(F)(F)F` (configuration not stated), for which the Inhibition in the assay with Plasmodium falciparum [1] came out at 86%; in the assay on Plasmodium falciparum [2], 9%; with HepG2 it was 35%.

For `Cc1[nH]c(-c2ccc(F)cc2)cc1C(=O)NC1CCN(Cc2ccccc2)CC1`, the figures for the Inhibition in the assay with Plasmodium falciparum [1], in the assay with Plasmodium falciparum [2] and in the assay with HepG2 were 84%, 9% and 6%, respectively.

The term Inhibition denotes how much of the control response was suppressed. The low end stands for a weak effect, the high end for a strong effect.
